Results from PubChem BioAssay AID606 (Columbia University Molecular Screening Center, 2007).
Among all 52,000 compounds or so, fewer than 10 were called active.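 Rule for the calls: active = IC50 under 40 µM in the dose-response test; inactive = IC50 of 40 µM or more, or never dose-tested.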 The list is a sample of the results.

molecular target: Tyrosine-protein phosphatase non-receptor type 22 (Homo sapiens) (UniProt Q9Y2R2); assay: LYP phosphatase inhibitors, primary screen, biochemical, DiFMUP fluorescence, recombinant catalytic domain, 10 µM (AID 606); conditions: at 10 µM, stronger effect = higher value
Sequence (Q9Y2R2 whole entry, looked up, the tested form may be a part): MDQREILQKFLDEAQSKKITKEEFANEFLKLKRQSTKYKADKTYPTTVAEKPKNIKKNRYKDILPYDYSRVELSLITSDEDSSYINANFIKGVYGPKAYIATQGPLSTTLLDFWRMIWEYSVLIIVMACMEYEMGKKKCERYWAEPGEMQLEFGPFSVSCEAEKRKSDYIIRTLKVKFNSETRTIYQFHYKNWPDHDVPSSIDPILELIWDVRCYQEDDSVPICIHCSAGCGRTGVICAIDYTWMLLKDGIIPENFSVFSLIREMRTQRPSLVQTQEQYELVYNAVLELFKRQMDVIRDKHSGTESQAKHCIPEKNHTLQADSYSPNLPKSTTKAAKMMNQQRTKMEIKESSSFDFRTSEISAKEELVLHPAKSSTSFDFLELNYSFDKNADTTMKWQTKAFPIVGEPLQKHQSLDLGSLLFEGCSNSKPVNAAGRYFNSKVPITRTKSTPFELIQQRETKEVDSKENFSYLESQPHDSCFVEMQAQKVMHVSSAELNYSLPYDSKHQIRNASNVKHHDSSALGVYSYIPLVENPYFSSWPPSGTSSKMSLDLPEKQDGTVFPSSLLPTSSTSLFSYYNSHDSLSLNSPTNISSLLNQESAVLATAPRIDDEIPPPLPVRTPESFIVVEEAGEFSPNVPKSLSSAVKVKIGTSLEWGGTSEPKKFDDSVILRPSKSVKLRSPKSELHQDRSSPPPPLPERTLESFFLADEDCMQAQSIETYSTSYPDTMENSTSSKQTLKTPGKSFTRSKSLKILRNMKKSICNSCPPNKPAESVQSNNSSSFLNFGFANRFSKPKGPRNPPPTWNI

SMILES | inhibition
CC(C)(C)NC(=O)CN(C(=O)c1ccc(CN2CCOCC2)o1)c1ccc2c(c1)OCCO2 | -2.48% (inactive)
N#CCCN(C(=O)c1ccco1)c1ccccc1 | 9.22% (inactive)
Cc1ccc(NC(=O)c2ccc(S(=O)(=O)NCC3CCCO3)cc2)cc1 (stereo not given) | 15.7% (inactive)
O=C(CN1CCN(S(=O)(=O)c2ccc(Br)cc2)CC1)Nc1ccc2c(c1)OCO2 | 14.6% (inactive)
O=C(NCC1CCCO1)[C@@H]1CSC2c3ccccc3C(=O)N21 (stereo not given in full) | -1.83% (inactive)
O=C(CSc1nnc(-c2ccccn2)n1Cc1ccco1)c1ccc(-c2ccccc2)cc1 | -10.3% (inactive)
O=C(CCc1ccccc1)Nc1nnc(-c2cccs2)o1 | -13% (inactive)
COc1ccc(C(=O)N2CC(=O)N(CCc3ccccc3)C(=O)C2)cc1OC | 9.04% (inactive)
O=C(C1CCN(S(=O)(=O)N2CCOCC2)CC1)N1CCOCC1 | 2.43% (inactive)
CC1CN(Cc2nc3c(c(=O)n(C)c(=O)n3C)n2CC(=O)c2ccccc2)CC(C)O1 (stereo not given) | -0.17% (inactive)
COc1ccc(-n2c(=O)[nH]cc(C(=O)N3CCCc4ccccc43)c2=O)cc1 | 2.14% (inactive)
O=C(NCc1ccco1)C1CCN(S(=O)(=O)c2cccc3cccnc23)CC1 | 4.72% (inactive)
CCCCn1c2c(c(=O)n(C)c1=O)C(c1ccc(OC)cc1)N1CCCCCC1=N2 (stereo not given) | -3.4% (inactive)
Cc1ccc(S(=O)(=O)NCCC(=O)NCc2ccccc2)cc1 | 7.96% (inactive)
CC1CCc2sc3nc(NCc4ccco4)n4ncnc4c3c2C1 (stereo not given) | 2.11% (inactive)
C=CCn1c(NCCO)nc2sc3c(c2c1=O)CCC3 | 11.6% (inactive)
OCCn1nc2c3ccccc3nc-2n(-c2ccccc2)c1=S | 3.81% (inactive)
O=C(Nc1c(C(=O)N2CCOCC2)cnn1-c1ccccc1)c1ccccc1 | 1.38% (inactive)
COc1ccc2c(c1)C1(Nc3ccccc3-c3nc4ccccc4n31)C(=O)N2C (stereo not given) | 7.56% (inactive)
C1CCc2c(nnc3c2-c2nonc2CC3)C1 | 11.1% (inactive)

SMILES | inhibition
CSc1nc2c(c(=O)n1Cc1ccccc1)SC(C)C2 (stereo not given) | 0.73% (inactive)
Cn1c(SCC(=O)N2CCCCC2)nnc1-c1ccc(S(=O)(=O)N2CCOCC2)cc1 | 13.4% (inactive)
CC(C)(C)NC(=O)C(OC(=O)Cn1nnc(-c2ccc(F)cc2)n1)c1ccncc1 (stereo not given) | 1.61% (inactive)
O=C(c1cc2ccccn2n1)N1CCN(c2ccccn2)CC1 | 7.66% (inactive)
CN1C(=O)C(O)(CC(=O)c2ccccn2)c2cc(Br)ccc21 (stereo not given) | 4.59% (inactive)
COc1cc2ccccc2cc1C(=O)Nc1ccccc1N1CCN(S(C)(=O)=O)CC1 | 6.41% (inactive)
CC(=O)c1c(N2CCN(c3ccccc3)CC2)nc(=S)n(-c2ccccc2)c1C | 3.4% (inactive)
Cn1c(CCNC(=O)c2cccs2)nnc1SCC(=O)N1CCN(c2ccccc2)CC1 | 6.14% (inactive)
CCN1C(=O)C(O)(CC(=O)c2cc(C)ccc2C)c2ccccc21 (stereo not given) | 11.7% (inactive)
CCOC(=O)c1cc2n(n1)C(C(F)(F)C(F)(F)F)CC(C)N2 (stereo not given) | 15.7% (inactive)
O=C(C1CCN(c2nnc(-n3cccc3)s2)CC1)N1CCN(c2cccc(C(F)(F)F)c2)CC1 | -2.18% (inactive)
NC(=O)CN(c1ccc(Cl)cc1)S(=O)(=O)c1ccccc1 | -12.5% (inactive)
COc1ccc(N(CC(=O)N2CCc3ccccc3C2)S(=O)(=O)c2c(C)nn(C)c2C)cc1 | -0.55% (inactive)
O=C(NCc1ccccc1)c1ccc(COCC(F)(F)F)o1 | 11.7% (inactive)
CCN1C(=Nc2ccc(Cl)cc2)SC/C1=C\C(=O)OC | 6.44% (inactive)
COc1ccc(C2CC(c3cccc(C)c3)n3ncnc3N2)cc1 (stereo not given) | 16.6% (inactive)
CC1CCC(NC(=O)CN2C(=O)C3CCCN3c3ncc(Cl)cc32)CC1 (stereo not given) | -36.6% (inactive)
Cc1cc(N2CCN(C(c3ccccc3)c3ccc(Cl)cc3)CC2)n2ncnc2n1 (stereo not given) | 3.46% (inactive)
O=C(Nc1ccccn1)C1CCN(S(=O)(=O)c2cccs2)CC1 | 4.65% (inactive)
COc1ccc(CCNC(=O)CC2Oc3ccc(Cl)cc3NC2=O)cc1OC (stereo not given) | -7.5% (inactive)

SMILES | inhibition
CC(=O)Nc1ccc(C(=O)OCCC(C)C)cc1 | -3.58% (inactive)
Cc1nc2ccc(S(=O)(=O)NCC(=O)N(C)Cc3ccco3)cc2s1 | 4.87% (inactive)
CNC(=O)c1ccccc1NC(=O)c1cccc(S(=O)(=O)N2CCC(C)CC2)c1 | -7.79% (inactive)
CCc1ccc2c(COn3nnc4ccc(S(=O)(=O)N(C)C)cc43)cc(=O)oc2c1 | -1.03% (inactive)
CCCSCCCNC(=O)CC1Oc2ccccc2NC1=O (stereo not given) | 2.3% (inactive)
Cc1cccc(Nc2ncnc3nc[nH]c23)c1 | -1.47% (inactive)
CCOCCCNCc1ccc(OC)c(OC)c1 | 6.63% (inactive)
CCOC(=O)C1CCN(C(=O)CN(c2cccc(OC)c2)S(=O)(=O)c2ccccc2)CC1 | -2.95% (inactive)
COc1ccccc1OCCC(=O)OCCN1C(=O)c2ccccc2C1=O | -6.96% (inactive)
O=C(Cn1cnc2ccccc2c1=O)N1CCN(Cc2ccccc2)CC1 | 15.4% (inactive)
CC(C)(C)c1ccc(S(=O)(=O)N2CCCCC2C(=O)NCc2ccccn2)cc1 (stereo not given) | 11% (inactive)
CCOc1ccc(NC(=O)CSc2nnc(-c3ccccn3)n2N)cc1 | 6.01% (inactive)
Cc1c(NC(=O)C2CCCN(S(=O)(=O)c3cnc[nH]3)C2)c(=O)n(-c2ccccc2)n1C (stereo not given) | 8.93% (inactive)
COc1ccc2c(C)cc(SCC(=O)N3CCOCC3)nc2c1 | 8.83% (inactive)
Cc1cc(=O)[nH]c(SCC(=O)c2ccc(C(C)C)cc2)n1 | 10.2% (inactive)
COC(=O)C1=C(C)n2nnnc2NC1c1cc2ccccc2o1 (stereo not given) | 12.9% (inactive)
COc1cccc(NC(=O)CN(c2cccc(F)c2)S(C)(=O)=O)c1 | -7.34% (inactive)
Cc1cc(C)c(S(=O)(=O)N(C)Cc2cnn(C)c2)c(C)c1 | 7.74% (inactive)
Cc1ccc(-c2cc(C(=O)NCc3ccccn3)no2)cc1 | 6.16% (inactive)
CC1(C)Cc2ccccc2-c2nnc(-c3ccc(O)cc3)n21 | 5.6% (inactive)
